The source of these data is ChEMBL document CHEMBL5724796, “Tm Shift (DSF) assay results for EUbOPEN Chemogenomics Library” (2024).

Residues, ends and D or L forms follow the SMILES beside them.

Common to all, as to conditions: Compound concentration 20.0 uM
Assay [1] concerns the target Tyrosine-protein kinase ABL1 (Homo sapiens) (UniProt P00519).
Assay [2] deals with Bromodomain-containing protein 4 (Homo sapiens) (UniProt O60885).
Assay [3] has as its target Cyclin-dependent kinase 2 (Homo sapiens) (UniProt P24941).
For assay [4], the target named is Casein kinase I isoform delta (Homo sapiens) (UniProt P48730).
The target of assay [5] is Glycogen synthase kinase-3 beta (Homo sapiens) (UniProt P49841).
For assay [6], the target named is Mitogen-activated protein kinase 1 (Homo sapiens) (UniProt P28482).
The target of assay [7] is T1, Aurora kinase A (Homo sapiens) (UniProt O14965).
T1 sequence (whole entry): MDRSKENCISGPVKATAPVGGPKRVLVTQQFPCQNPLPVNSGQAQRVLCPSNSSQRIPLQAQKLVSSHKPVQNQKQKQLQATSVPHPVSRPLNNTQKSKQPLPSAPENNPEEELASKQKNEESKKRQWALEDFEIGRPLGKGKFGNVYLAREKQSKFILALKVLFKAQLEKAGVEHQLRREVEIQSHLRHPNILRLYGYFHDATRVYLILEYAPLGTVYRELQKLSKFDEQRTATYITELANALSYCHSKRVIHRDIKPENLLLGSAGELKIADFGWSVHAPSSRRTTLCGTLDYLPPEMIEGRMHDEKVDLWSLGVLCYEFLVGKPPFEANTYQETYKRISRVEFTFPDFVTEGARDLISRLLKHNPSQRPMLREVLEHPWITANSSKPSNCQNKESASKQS

Assay [8] addresses T2, Transcription intermediary factor 1-alpha (Homo sapiens) (UniProt O15164).
T2 sequence (whole entry): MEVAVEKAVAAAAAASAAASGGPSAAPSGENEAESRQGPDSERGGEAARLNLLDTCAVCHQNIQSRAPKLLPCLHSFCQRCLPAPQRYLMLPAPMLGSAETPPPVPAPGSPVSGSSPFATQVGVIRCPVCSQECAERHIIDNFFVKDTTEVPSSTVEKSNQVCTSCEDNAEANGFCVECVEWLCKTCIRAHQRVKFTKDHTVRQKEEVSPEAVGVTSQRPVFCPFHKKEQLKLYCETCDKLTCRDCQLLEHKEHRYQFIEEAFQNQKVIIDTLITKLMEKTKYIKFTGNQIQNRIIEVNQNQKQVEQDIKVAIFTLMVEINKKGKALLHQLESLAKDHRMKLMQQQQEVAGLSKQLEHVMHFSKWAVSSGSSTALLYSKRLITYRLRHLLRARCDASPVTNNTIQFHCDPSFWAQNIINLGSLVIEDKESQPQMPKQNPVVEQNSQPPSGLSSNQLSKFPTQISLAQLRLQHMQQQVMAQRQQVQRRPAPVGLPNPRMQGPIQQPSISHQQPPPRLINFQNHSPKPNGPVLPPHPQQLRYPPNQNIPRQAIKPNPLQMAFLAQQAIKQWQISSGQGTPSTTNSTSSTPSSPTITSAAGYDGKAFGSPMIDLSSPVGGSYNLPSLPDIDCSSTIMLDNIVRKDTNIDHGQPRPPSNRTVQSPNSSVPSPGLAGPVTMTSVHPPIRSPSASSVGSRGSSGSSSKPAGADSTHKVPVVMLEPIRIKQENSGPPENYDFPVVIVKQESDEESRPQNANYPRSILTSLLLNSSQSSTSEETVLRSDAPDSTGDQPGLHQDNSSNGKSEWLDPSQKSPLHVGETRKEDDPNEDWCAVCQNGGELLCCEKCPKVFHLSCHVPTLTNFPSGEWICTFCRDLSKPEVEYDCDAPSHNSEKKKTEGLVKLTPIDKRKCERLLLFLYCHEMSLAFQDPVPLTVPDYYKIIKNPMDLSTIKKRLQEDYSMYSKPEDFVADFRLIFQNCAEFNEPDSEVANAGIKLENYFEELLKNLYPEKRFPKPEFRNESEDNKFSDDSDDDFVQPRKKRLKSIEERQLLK

Mitogen-activated protein kinase 1 (Homo sapiens), sequence (P28482 whole entry): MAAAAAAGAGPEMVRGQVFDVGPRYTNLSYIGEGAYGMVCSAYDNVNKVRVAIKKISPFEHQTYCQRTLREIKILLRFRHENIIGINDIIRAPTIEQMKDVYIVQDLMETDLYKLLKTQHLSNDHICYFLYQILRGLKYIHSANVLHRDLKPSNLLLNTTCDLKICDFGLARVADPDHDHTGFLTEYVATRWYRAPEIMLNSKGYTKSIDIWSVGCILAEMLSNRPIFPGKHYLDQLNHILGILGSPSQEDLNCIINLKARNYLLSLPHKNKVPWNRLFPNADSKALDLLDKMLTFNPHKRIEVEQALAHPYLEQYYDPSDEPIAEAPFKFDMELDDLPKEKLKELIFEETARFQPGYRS
Tyrosine-protein kinase ABL1 (Homo sapiens), sequence (P00519 whole entry): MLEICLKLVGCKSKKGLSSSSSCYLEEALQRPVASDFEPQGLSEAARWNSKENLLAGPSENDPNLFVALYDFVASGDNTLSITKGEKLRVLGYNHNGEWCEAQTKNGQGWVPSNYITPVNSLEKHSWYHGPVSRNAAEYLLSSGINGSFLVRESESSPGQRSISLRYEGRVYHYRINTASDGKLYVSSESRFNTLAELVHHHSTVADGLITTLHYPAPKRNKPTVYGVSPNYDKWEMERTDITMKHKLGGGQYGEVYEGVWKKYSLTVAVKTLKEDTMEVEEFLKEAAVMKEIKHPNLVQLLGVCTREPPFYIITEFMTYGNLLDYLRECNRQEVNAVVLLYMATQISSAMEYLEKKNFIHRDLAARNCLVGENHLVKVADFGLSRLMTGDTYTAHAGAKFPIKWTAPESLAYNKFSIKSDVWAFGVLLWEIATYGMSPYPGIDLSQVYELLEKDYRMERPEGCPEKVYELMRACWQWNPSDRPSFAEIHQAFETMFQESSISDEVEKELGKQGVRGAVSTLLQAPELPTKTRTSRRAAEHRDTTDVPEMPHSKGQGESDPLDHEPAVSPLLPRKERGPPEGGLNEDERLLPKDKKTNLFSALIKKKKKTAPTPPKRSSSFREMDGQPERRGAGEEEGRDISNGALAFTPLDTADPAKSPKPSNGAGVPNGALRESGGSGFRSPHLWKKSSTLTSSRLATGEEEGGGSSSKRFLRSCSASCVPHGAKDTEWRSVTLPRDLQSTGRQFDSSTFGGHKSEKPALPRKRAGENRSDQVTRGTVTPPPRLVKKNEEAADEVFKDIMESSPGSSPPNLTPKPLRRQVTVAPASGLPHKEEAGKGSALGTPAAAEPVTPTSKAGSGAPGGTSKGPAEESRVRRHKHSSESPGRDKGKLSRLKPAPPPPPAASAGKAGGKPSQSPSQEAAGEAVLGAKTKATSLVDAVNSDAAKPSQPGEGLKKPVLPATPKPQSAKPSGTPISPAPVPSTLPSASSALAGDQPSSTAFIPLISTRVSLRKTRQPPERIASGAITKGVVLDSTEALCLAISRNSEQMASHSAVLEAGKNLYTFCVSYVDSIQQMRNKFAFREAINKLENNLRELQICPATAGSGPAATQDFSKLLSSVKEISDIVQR
Casein kinase I isoform delta (Homo sapiens), sequence (P48730 whole entry, looked up, canonical isoform): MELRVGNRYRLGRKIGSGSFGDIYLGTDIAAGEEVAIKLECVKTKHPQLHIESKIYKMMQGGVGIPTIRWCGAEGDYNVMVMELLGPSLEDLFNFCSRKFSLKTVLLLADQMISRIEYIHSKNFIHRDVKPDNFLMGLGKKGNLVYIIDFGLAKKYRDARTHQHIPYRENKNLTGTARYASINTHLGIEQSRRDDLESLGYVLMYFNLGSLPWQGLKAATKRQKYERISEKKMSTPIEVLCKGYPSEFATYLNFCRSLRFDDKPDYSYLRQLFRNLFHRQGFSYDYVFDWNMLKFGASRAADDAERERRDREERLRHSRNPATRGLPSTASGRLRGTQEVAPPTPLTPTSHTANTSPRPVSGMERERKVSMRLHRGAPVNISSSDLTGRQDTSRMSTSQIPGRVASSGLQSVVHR
Glycogen synthase kinase-3 beta (Homo sapiens), sequence (P49841 whole entry, looked up): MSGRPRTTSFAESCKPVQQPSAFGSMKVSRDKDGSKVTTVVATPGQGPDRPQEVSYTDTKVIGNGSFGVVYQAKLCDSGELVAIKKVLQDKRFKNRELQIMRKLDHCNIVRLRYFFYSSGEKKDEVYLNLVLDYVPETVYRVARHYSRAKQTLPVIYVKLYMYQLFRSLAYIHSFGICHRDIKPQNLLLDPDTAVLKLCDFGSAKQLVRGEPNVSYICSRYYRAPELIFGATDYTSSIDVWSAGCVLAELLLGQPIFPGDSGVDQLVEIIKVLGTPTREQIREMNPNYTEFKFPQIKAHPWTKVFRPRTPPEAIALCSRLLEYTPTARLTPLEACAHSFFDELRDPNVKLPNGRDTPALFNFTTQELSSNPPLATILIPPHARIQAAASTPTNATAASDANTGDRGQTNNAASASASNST

As a reminder, the ΔTm is the change in melting temperature against a reference sample. On to `CNC(=O)c1cnc(N2CCC[C@H](N)C2)nc1Nc1cc(C(C)C)nc(C(C)C)c1`, for which the ΔTm in assay [1] is 0.5 °C; in assay [2], -1.65 °C; in assay [3] it was 0.07 °C; in assay [4] it was 1.75 °C; in assay [5], -0.33 °C; in assay [6], 0.06 °C. The ΔTm in assay [7] is -0.12 °C; in assay [8], -1 °C.

`Cn1cc(C(=O)Nc2ccc([C@@H]3C[C@H]3NCC3CC3)cc2)cn1`: the thermal shift (ΔTm) was 0.52 °C in assay [1]; -3.07 °C in assay [2]; 0.01 °C in assay [3]; -0.16 °C in assay [4]; -0.77 °C in assay [5]; 0.06 °C in assay [6]. Moreover, the ΔTm in assay [7] is -2.24 °C; in assay [8] it was 0.47 °C.

For `CC(C)[C@@H]1C(=O)N(S(C)(=O)=O)[C@@H]2CCN(C(=O)/C=C/CN3CCCCC3)[C@H]21`, the ΔTm was 0.18 °C in assay [1]; -2.34 °C in assay [2]; 0.22 °C in assay [3]; 0.11 °C in assay [4]; -1.7 °C in assay [5]; 0.03 °C in assay [6]. For the same compound, the ΔTm in assay [7] was -0.54 °C; in assay [8], -1.12 °C.

As to `N=C(N)SCc1ccc(CN2C(=O)C(=O)c3cc(C(F)(F)F)ccc32)cc1`, the ΔTm in assay [1] was -0.91 °C; in assay [2], -2.92 °C; in assay [3], 0.03 °C; in assay [4], 0.19 °C; in assay [5], -0.71 °C; in assay [6], 0.42 °C. Besides, the ΔTm was -1.8 °C in assay [7] and 0 °C in assay [8].

In the case of `Cc1ccc(C(=O)Nc2ccc(S(=O)(=O)O)c3cc(S(=O)(=O)O)cc(S(=O)(=O)O)c23)cc1NC(=O)c1cccc(NC(=O)Nc2cccc(C(=O)Nc3cc(C(=O)Nc4ccc(S(=O)(=O)O)c5cc(S(=O)(=O)O)cc(S(=O)(=O)O)c45)ccc3C)c2)c1`, the ΔTm in assay [1] is 0.88 °C; in assay [2], -5.41 °C; in assay [3], -2.98 °C; in assay [4], -1.4 °C; in assay [5] it was -0.55 °C; in assay [6], -0.68 °C. Also, the ΔTm is 0 °C in assay [7] and -1.19 °C in assay [8].

Regarding `Cc1ccnc(NS(=O)(=O)c2ccc(NC(=O)Nc3ccc(S(=O)(=O)Nc4nccc(C)n4)cc3)cc2)n1`, the ΔTm in assay [1] is 0.29 °C; in assay [2], -0.01 °C; in assay [3], 0.44 °C; in assay [4] it was -0.62 °C; in assay [5], -1.11 °C; in assay [6] it was 0.44 °C. Further, the ΔTm was -1.78 °C in assay [7] and 2.1 °C in assay [8].

Consider `CS(=O)(=O)c1ncn2c(NCc3c(F)ccc4c3CCO4)ncc(-c3ccc(C4CC4)nc3)c12`, for which the ΔTm in assay [1] was 0.63 °C; in assay [2], -3.29 °C; in assay [3], 0.06 °C; in assay [4] it was -0.23 °C; in assay [5], -0.29 °C; in assay [6] it was 0.08 °C. The shift in melting temperature (ΔTm) is -2.48 °C in assay [7] and -0.37 °C in assay [8].

Consider `Fc1ccc(CNc2ncnc3ccc(F)cc23)cc1`, for which the thermal shift (ΔTm) was 1.11 °C in assay [1]; -2.88 °C in assay [2]; 0.04 °C in assay [3]; 0.46 °C in assay [4]; 0.18 °C in assay [5]; 0.19 °C in assay [6]. Also, the values for the ΔTm in assay [7] and in assay [8] were -1.03 °C and -0.4 °C, respectively.

As to `Cn1cc(NC(=O)c2cc(F)cc(F)c2)c(C(=O)NC2CCNCC2)n1`, the thermal shift (ΔTm) in assay [1] is 0.23 °C; in assay [2] it was -2.12 °C; in assay [3], -0.02 °C; in assay [4], 1.02 °C; in assay [5], -0.14 °C; in assay [6] it was -0.35 °C. The figures for the shift in melting temperature (ΔTm) in assay [7] and in assay [8] were -0.65 °C and -0.68 °C, respectively.

With `CC[C@H](C)[C@H](NC(=O)[C@H](CCC(=O)O)NC(=O)[C@@H](NC(C)=O)C(C)C)C(=O)N[C@H](C=O)CC(=O)O` (Ac-VEID-aldehyde), the thermal shift (ΔTm) in assay [1] is -0.05 °C; in assay [2], -2.59 °C; in assay [3], -0.23 °C; in assay [4], -0.08 °C; in assay [5], -0.35 °C; in assay [6], -0.47 °C. The ΔTm in assay [7] is -1.47 °C; in assay [8], -0.43 °C.

Turning to `COC(=O)[C@H]1[C@H]2C[C@@H]3c4[nH]c5cc(OC)ccc5c4CCN3C[C@H]2C[C@@H](OC(=O)c2cc(OC)c(OC)c(OC)c2)[C@@H]1OC`, the ΔTm was 0.21 °C in assay [1]; -0.12 °C in assay [2]; 0.11 °C in assay [3]; -0.26 °C in assay [4]; -0.54 °C in assay [5]; 0.12 °C in assay [6]. Moreover, the ΔTm in assay [7] is -0.63 °C; in assay [8], -0.4 °C.
